Data as given in PubChem BioAssay (NCI).
About 79,000 compounds went through this panel and 15% of them were active in at least one assay; those are over-represented in the sample as a whole. Unmarked numbers belong to inactive results. Activity calls are given as the source filed them. No stated cut-off is given here; in the data, active means growth inhibition above about 70%; inactive means the rest.

Assay: NCI Yeast Anticancer Drug Screen. Data for the sgs1 mgt1 strain (AID 161);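 further: 0% = growth of cultures given vehicle only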
Details: S. cerevisiae sgs1 mgt1 strain, at 5.0 µM (retest, dose inferred, filed as 0.5), active compounds read high
In short: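 Mutant yeast exposed to compound; growth scored against vehicle-only wells.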
Compound `ClCCOCCOc1c(Cl)cc(Cl)c(Cl)c1Cl` has a growth inhibition of 9%.
In the case of `Cc1ccc(S(=O)(=O)C(=S)Sc2ccccc2)cc1`, the growth inhibition is reported as 10%.
`CCC(C)(C)c1ccc(OCCO)c([N+](=O)[O-])c1` gave a growth inhibition of 15%.
Work on `CCCCCCC(C)S(=O)(=O)c1ccc(C)cc1` (stereo unspecified) yielded a growth inhibition of 7%.
`O=C1N(Cc2ccccc2)CC1(c1ccccc1)C1CCCCC1O` (stereo unspecified) gave a growth inhibition of -3%.
In the case of `COc1cc2c(oc(=O)c3cc(C)cc(OC)c32)c2c(C3OC(C)C(O)C(C)(O)C3O)ccc(O)c12` (stereo unspecified), the growth inhibition is reported as 79% (active).
Compound `CCc1cc(C)cc(NC(=O)OC2CCCCC2C)c1` (stereo unspecified) has a growth inhibition of 35%.
`Cc1cc(Nc2ccc(N=Nc3ccc(O)c4ncccc34)cc2)nc(C)n1` gave a growth inhibition of -2%.
In the case of `Oc1ccc(C2SC(c3ccc(O)cc3)SC(c3ccc(O)cc3)S2)cc1` (stereo unspecified), the growth inhibition is reported as -23%.
With `O=[N+]([O-])c1cnc(Sc2cncc[n+]2[O-])s1` the growth inhibition was 99% (active).
Work on `O=C(C1=Cc2ccccc2OC1)N1CCN(c2cccc(Cl)c2)CC1` yielded a growth inhibition of 1%.
With `O=C1C=CC(=O)c2cc(Sc3ccccc3)c(=O)ccc21` the growth inhibition was 25%.
Compound `O=C(O)CCCCCCC(=O)CCl` has a growth inhibition of 24%.
In the case of `CC(=O)NC1=C(Sc2ccc(C)cc2)C(=O)c2ccccc2C1=O`, the growth inhibition is reported as 72% (active).
With `Cc1cc(O)c(C=NC(=S)C(N)=S)c(=O)o1` the growth inhibition was 22%.
`Cc1cc(C)c(Cc2cc(C(C)(C)C)cc(C)c2O)cc1Cc1cc(C(C)(C)C)cc(C)c1O` gave a growth inhibition of 2%.
`O=C(O)CCC/C(=N\Nc1ccccc1)C(=O)O` showed a growth inhibition of 6%.
Work on `Cc1cc(Oc2nc(Cl)nc(C(Cl)(Cl)Cl)c2Cl)cc(C)c1N(C)C` (tested in a mixture with another compound) yielded a growth inhibition of -2%.
In the case of `CC(NCCO)c1ccc2ccccc2c1` (stereo unspecified), the growth inhibition is reported as -10%.
Work on `[O-][n+]1ccc(Br)c(/C=C/c2ccccc2)c1` yielded a growth inhibition of -2%.
Work on `O=C(NCCNCCNCCNC(=O)c1cc(-c2ccccc2)nc2ccccc12)c1cc(-c2ccccc2)nc2ccccc12` yielded a growth inhibition of -7%.
In the case of `CC(C)C(Sc1nc(-c2ccccc2)c(-c2ccccc2)[nH]1)C(=O)NN` (stereo unspecified), the growth inhibition is reported as -3%.
Work on `O=C(CNc1cccc(Cl)c1)Nn1c(-c2ccccc2)nc2ccccc2c1=O` yielded a growth inhibition of 4%.
Work on `O=C(COc1ccc(Cl)c(Cl)c1)Nc1ccc[n+](Cc2ccc(Cl)c(Cl)c2)c1` yielded a growth inhibition of 13%.
In the case of `CCOC(=O)c1cnccc1CC1(C#N)c2ccccc2C=CN1C(=O)c1ccccc1` (stereo unspecified), the growth inhibition is reported as 4%.
Work on `O=C1C(N2CCOCC2)=C(Cl)C(=O)c2ncccc21` yielded a growth inhibition of 35%.
